This is a sample that favours compounds with a hit; in the whole collection about 2.9% have one here.
HEK293 viab = counter-screen for SNCA expression inhibitors: cell viability | Potency, µM (titrated, usually from 57.1 µM), for inactives: at the highest dose activity change, negative = cytotoxicity, usual class: cytotoxic | hit rate 0.12% among 150,000 | HEK-293-SNCA-luc viability, GF-AFC fluorescence, 24 h;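 also: potency is read from the fitted curve at half-maximal effect; 0% = DMSO-treated cells and -100% = medium-only wells without cells; nearly all actives have a fitted effect of over 30% in size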
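Cytotoxicity counterscreen: after 24 h compound treatment of genome-edited SNCA-luciferase HEK-293 cells, live-cell protease substrate GF-AFC read by fluorescence after 30 min; activity scaled between DMSO (0%) and medium-only (-100%), curves Hill-fitted.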
SNCA expr inhib = reduces expression of the alpha-synuclein gene; HEK-293 SNCA-luciferase knock-in, luminescence, 24 h; Potency, µM (doses to about 57.2 µM), for the others: at the top dose activity change, negative = inhibition, hits mostly inhibitors; hit rate 0.17% among 140,000;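 also: potency is read from the fitted curve at half-maximal effect; plate controls were DMSO cells for no effect and cell-free wells for full effect; nearly all actives have a fitted effect of over 45% in size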
IP6K1 inhibitor = IP6K1 kinase inhibition; Q92551; IP6K1 kinase, ADP-Glo luminescence, 2 h; active compounds read low; activity change, % (series mostly up to about 58 µM); hit rate 0.81% among 140,000; in the data active = activity change below about -25%; also: % is scaled to controls: 0 for no effect and ±100 for the full control effect
Target sequence (Q92551 whole entry, looked up): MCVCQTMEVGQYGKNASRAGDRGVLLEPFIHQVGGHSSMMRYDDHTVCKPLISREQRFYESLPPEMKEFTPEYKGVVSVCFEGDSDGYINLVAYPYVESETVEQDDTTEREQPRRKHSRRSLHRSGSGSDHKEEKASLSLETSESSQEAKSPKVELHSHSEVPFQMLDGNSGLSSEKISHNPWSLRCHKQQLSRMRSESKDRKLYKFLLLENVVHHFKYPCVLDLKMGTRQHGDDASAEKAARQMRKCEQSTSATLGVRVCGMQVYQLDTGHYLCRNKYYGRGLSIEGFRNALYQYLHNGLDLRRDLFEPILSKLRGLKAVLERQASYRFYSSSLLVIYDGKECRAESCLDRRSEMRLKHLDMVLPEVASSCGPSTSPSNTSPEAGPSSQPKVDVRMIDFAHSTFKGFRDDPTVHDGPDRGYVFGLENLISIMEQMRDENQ
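ADP-Glo luminescence measures ADP made by human IP6K1 during a 2 h RT reaction with ATP/IP6 (mix at 1.3 mM/130 uM); top library doses 57.5 and 19.1 uM final.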
KDM5B inh = blocks human KDM5B histone demethylase activity. hit rate 2.6% among 220,000. KDM5B demethylase, FDH-coupled NADH fluorescence (FDH is formaldehyde dehydrogenase). Q9UGL1. AID 1347165. Potency, µM (series often up to 57.7 µM), most hits filed as inhibitors; also: potency is read from the fitted curve at half-maximal effect; 0% is about no effect; nearly all actives have a fitted effect of over 70% in size
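Compound dilutions met 200 nM (final) KDM5BΔAP for 10 min at room temperature before substrate addition. The substrate mix held 12.5 µM H3K4me3 with cofactors 25 µM α-ketoglutarate and 50 µM Fe²⁺. NADH signal gain over 30 min defined activity.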
An asterisk follows results filed as active; i = inactive; ? = inconclusive; · = no result given; [ ] = dose if it differs, or a comment. Unless noted, calls follow the shape of the dose curve; as a rule, active = well fitted curve in the direction sought with a large enough effect; inconclusive = small, poorly fitted or top-dose-only effect, or another doubt; inactive = no such curve, though single readings can be large; an effect the other way counts as inactive or inconclusive.

SMILES | HEK293 viab | SNCA expr inhib | IP6K1 inhibitor | KDM5B inh
COc1cc(-c2cc(C)c3cccc(OC)c3n2)cc2c1OCCN(C(=O)CCN)C2 | 8% | 7% | -8 | 28µM*
CC(=O)Nc1ccc(NC(=O)c2cc(S(=O)(=O)N3CCOCC3)c(Cl)cc2Cl)cc1 | · | · | · | i
NC(=O)c1cccc(-c2cc(-c3cccnc3)c3cncn3c2)c1 | -10%[87.6 µM] | 0%[87.6 µM] | 294 | ?
COc1ccccc1-c1[nH]nc2ncc(-c3cccnc3OC)nc12 | 1%[87.6 µM] | -9%[87.6 µM] | 15 | i
Cc1noc(C)c1S(=O)(=O)N1CCc2nc3cc(-c4ccccc4)[nH]n3c(=O)c2C1 | 3% | ? | 6 | 28µM*
CCN(CC)Cc1cnc2c(C(=O)NC3CCC3)cnn2c1 | -1% | 0% | -2 | ?
COC(=O)c1ccccc1NC(=O)N1CCC[C@@H](O)[C@H](NC(=O)c2ccc(OCc3ccccc3)cc2)C1 | -6% | 1% | 3 | 25µM*
Oc1[nH]c2ccccc2c1N=Nc1ccccc1 | · | · | · | i
C#CCN(C)C[C@@H]1C=C(C)[C@H](Cc2nnc(-c3ccccc3F)o2)C[C@H]1C(C)C | -26%[87.6 µM] | -37%[87.6 µM] | 1 | 35µM*
Cc1ccc(NC(=O)N2CCc3c(C(=O)NC(C)c4cccnc4)cccc32)cc1 (centres undefined) | -5% | 4µM* | -5 | i
CC(C)Nc1ncc(C(=O)NC2CC(=O)N(Cc3cccc(F)c3)C2)cn1 (centres undefined) | 2% | ? | 21 | 22µM*
COc1ccc(F)c(CN2CCCC3(CCN(c4cc(C)nc(N)n4)C3)C2)c1 (centres undefined) | ? | -8% | -4 | ?
COC(=O)CNC(=O)C1CCCN1c1nc2ncccc2o1 (centres undefined) | 4%[87.6 µM] | 1%[87.6 µM] | -11 | ?
O=C1NC2(CCN([S+](=O)([O-])c3ccccc3)C2)COc2ccccc21 (centres undefined) | 8% | 4% | 10 | i
O=C(NC1CC1)C1CCN(c2nc3ncccc3o2)CC1 | 1%[87.6 µM] | 17%[87.6 µM] | 10 | ·
Cc1cccc(N2CCN(c3ncncc3-c3nc(-c4ccccc4)no3)CC2)c1 | 4% | 79% | 1 | 22µM*
N#Cc1ccc(C(=O)NCc2nnc3ccc(-c4ccc(F)cc4)nn23)cc1 | ? | 12% | 45 | 28µM*
COc1ccc(-c2cc3c(cn2)CN(Cc2ccncc2)CCN3)cc1 | 9%[87.6 µM] | -14%[87.6 µM] | -18 | 35µM*
O=C(NCCCn1ccnc1)c1ccc(-c2ccccc2)cc1 | · | · | · | i
CCOC(=O)c1cnc(Nc2cccc(C)c2C)c2ccccc12 | · | · | · | i
O=C(Nc1cccc(Cl)c1)C1CCCN(Cc2cccc(-c3cccs3)c2)C1 (centres undefined) | · | · | 19 | ·
O=C1NCCCCCCN(Cc2cccc(F)c2)[C@H]2CCC[C@@H]12 | -9% | ? | 13 | ?
CNC(=O)c1cc(C2CC2)nc2c1c(C1CCCN([S+](=O)([O-])c3cccs3)C1)nn2C (centres undefined) | · | · | 7 | ·
O=C(Cc1ccccn1)NC1CCN(Cc2cccc(-c3cccs3)c2)CC1 | ? | 10% | -6 | ·
Cc1noc(-c2ccn3c(CNC(=O)c4ccccc4Cl)nnc3c2)n1 | -11% | -3% | -3 | 28µM*
SMILES | HEK293 viab | SNCA expr inhib | IP6K1 inhibitor | KDM5B inh
CC(=O)c1c(C)nc2ccccc2c1-c1ccccc1 | · | · | · | i
COc1cc(F)cc(-c2cccc(COc3cnc4c(ccn4CC(=O)O)c3)c2)c1 | 1%[87.6 µM] | 48%[87.6 µM] | -6 | 35µM*
CCCOc1nccnc1NC1CCN(C(=O)c2cccnc2)CC1 | 3% | 14% | -5 | 28µM*
CN1CCC2(C1)CN(Cc1ccccc1)c1ccc(C(=O)Nc3ccn(C)n3)cc12 (centres undefined) | 0%[87.6 µM] | 29%[87.6 µM] | 7 | ?
COc1ccc(-c2cc3c(ccn3C)c(C(=O)NCCc3cnc[nH]3)n2)cn1 | -14%[87.6 µM] | -10%[87.6 µM] | -9 | 35µM*
O=C(c1ccc2c(c1)OCO2)N1CCN(c2ccc3nnc(C4CC4)n3n2)CC1 | · | · | 28 | ·
COc1cccc(-c2ccc(CN3CCCC(NC(=O)C4CC4)C3)cc2)c1 (centres undefined) | · | · | -1 | ·
Cc1ccc2[nH]c(=O)c(CCC(=O)N3CCCCC3)cc2c1 | 5% | 177% | 10 | 28µM*
CCCC(=O)Nc1ccc(CNCc2cccnc2)cc1 | · | · | · | i
Cc1ccccc1C(=O)NC1CCN(c2nc3ncccc3o2)CC1 | -14%[87.6 µM] | 3%[87.6 µM] | -16 | 32µM*
Cc1ccc(C(=O)N2CCC3(CC2)N=C(c2cccc(Br)c2)NO3)cc1 | -3% | 15% | -13 | 32µM*
COc1ccc(-c2cc(N3CCCN(C(=O)c4cc5ccccc5[nH]4)CC3)n[nH]2)cc1 | -11% | 60% | -10 | i
COc1cc(F)cc(-c2cccc(CCOc3cnc4c(ccn4CC(=O)O)c3)c2)c1 | -1%[87.6 µM] | -11%[87.6 µM] | -10 | 32µM*
O=C(O)c1ccccc1Nc1ccccc1 | 0% | 21% | · | ·
Cc1ccc(C)c(NC(=O)c2cc3n(n2)CC(c2ccc(Cl)cc2)OC3)c1 (centres undefined) | -1% | -5% | 27 | 28µM*
COc1ccc(CNC(=O)C2CC(=O)N(c3n[nH]c4cccc(F)c34)C2)cc1OC (centres undefined) | 13% | 5% | -1 | ?
CN1CCOc2c(C(=O)NCc3cccnc3)cc(-c3ccc(N4CCOCC4)cc3)cc21 | 5% | -24% | -11 | ?
CC(C)c1nc2c(c(-c3ccc(O)cc3)n1)CCN(C(=O)Cc1cccc(Cl)c1)CC2 | -21% | -9% | 6 | ·
COc1ccc(NC(=O)c2cc(NC(=O)C(C)C)cc3nc(C)ccc23)cc1 | 7% | -12% | 13 | i
O=C(NC1C=CS(=O)(=O)C1)c1ccc2nc(-c3ccc(F)cc3)cn2c1 (centres undefined) | -23% | 73% | 1 | 25µM*
COc1ccc(Nc2cnc3ccc(-c4ccccc4)nn23)cc1 | -5%[87.6 µM] | -12%[87.6 µM] | 8 | i
Cc1ccc(C(c2ccc([N+](=O)[O-])cc2)c2ccc(C)s2)s1 | · | · | · | i
CN1CCC2(C1)CN(CC1CC1)c1ccc(C(=O)NC3CCCCC3)cc12 (centres undefined) | 3%[87.6 µM] | 7%[87.6 µM] | 12 | 40µM*
O=C(O)CCNc1c(-c2ccc(F)cc2)nc2cnccn12 | 27% | 9% | 6 | 28µM*
Cn1nc(C2CCCN2)c2c(C(=O)NCC(F)(F)F)cc(C3CC3)nc21 (centres undefined) | 13% | 26% | -4 | 79µM*
CN(C)C[C@@H]1CN(c2ncccn2)C[C@H]1NC(=O)c1ccncn1 | 8% | -11% | 5 | 32µM*
O=C(c1nccs1)c1cccnc1N1CCNCC(O)C1 (centres undefined) | 1% | 24% | 7 | 10µM*
